The source made the active and inactive calls.
Experiments:
[1] = small molecules captured by biotinylated probe aFSTL3 – biochemical, small-molecule microarray, fluorescence 635/667, stem cell growth factor project, primary screen (AID 1064); settings: higher = more signal;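 further: measures binding of the biotinylated anti-FSTL3 antibody to printed compounds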
[2] = binders from COS7 lysate, DM2A8 probe, primary screen, torsin A project, cell lysate, small-molecule microarray, fluorescence 635/667 (AID 1065); settings: higher = more signal, COS7 lysate expressing mutant human TOR1A
[3] = small molecules captured by biotinylated probe aFGF2 – biochemical, small-molecule microarray, fluorescence 635/667, stem cell growth factor project, primary screen (AID 1067); settings: higher = more signal;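 further: measures binding of biotinylated aFGF2 protein to printed compounds on slides; z-score merges feature fluorescence and signal-to-noise across triplicate slides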
[4] = small molecules captured by biotinylated probe aFGF10 – biochemical, small-molecule microarray, fluorescence 635/667, stem cell growth factor project, primary screen (AID 1071); settings: higher = more signal;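 further: score merges 667 nm spot intensity and signal to noise from triplicate slides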
[5] = target: Neurogenic locus notch homolog protein 2 (Homo sapiens) (UniProt Q04721); experiment: small molecules binding Notch2 protein – biochemical, small-molecule microarray, 635 nm fluorescence, stem cell growth factors, primary screen (AID 1073); settings: higher = more signal
[6] = target: Pro-neuregulin-1, membrane-bound isoform (Homo sapiens) (UniProt Q02297); experiment: small molecules binding neuregulin-1 protein – biochemical, small-molecule microarray, fluorescence 635/667, psychiatric disease protein project, primary screen (AID 1075); settings: NRG1 binding, 635 nm fluorescence, higher = more signal;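 further: score combines 667 nm spot fluorescence with signal to noise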
[7] = tested on: Neuregulin-1 EGF-like domain; experiment: small molecules binding NRG1 EGF domain – biochemical, small-molecule microarray, 635 nm fluorescence, primary screen (AID 1081); settings: higher = more signal;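 further: binding of the protein to compounds printed on small-molecule microarray slides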
[8] = FRG1 expression reporter modulators in myotubes – cell-based, C2C12 myotubes, firefly/Renilla luciferase, luminescence, FRG1 inhibition for FSHD, primary screen (AID 1084); settings: FRG1 promoter luciferase, higher = more signal, called active from +8 up or from −8 down
[9] = small molecules captured by biotinylated probe aFST – biochemical, small-molecule microarray, fluorescence 635/667, stem cell growth factor project, primary screen (AID 1086); settings: higher = more signal;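 further: score merges 667 nm fluorescence with signal-to-noise of each printed compound spot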
[10] = binders of probe aHhip on microarray, primary screen, stem cell growth factor project, biochemical, small-molecule microarray, fluorescence 635/667 (AID 1087); settings: higher = more signal;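 further: score merges spot fluorescence at 667nm with spot signal to noise ratio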
[11] = tested on: PRMT1 (protein arginine N-methyltransferase 1); experiment: small molecules binding arginine methyltransferase PRMT1 – biochemical, small-molecule microarray, 635 nm fluorescence, primary screen (AID 1088); settings: higher = more signal;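 further: binding of Prmt1 protein to compounds spotted on small-molecule microarray slides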
[12] = growth effects on S. cerevisiae YJM789 – YJM789 clinical isolate, OD600, 24 h, basal, primary screen (AID 1089); settings: higher = more signal, called active from +8 up or from −8 down;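 further: growth of clinical yeast isolate S. cerevisiae YJM 789 seeded 1000 cells per well; test concentration not given here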
[13] = S. pombe growth modifiers, basal conditions – strain 972, OD600, 24 h, no modulator, primary screen (AID 1090);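 further: basal condition with compound alone and no growth modifier present; test concentration not given here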; settings: S. pombe 972 growth, higher = more signal, called active from +8 up or from −8 down
[14] = budding yeast growth modifiers under rapamycin – strain BY4716, OD600, 96 h, primary screen (AID 1091); further: test concentration not given here; settings: S. cerevisiae BY4716 + rapamycin, higher = more signal, called active from +8 up or from −8 down
[15] = target: Torsin-1A-interacting protein 2 (Homo sapiens) (UniProt Q8NFQ8); experiment: small molecules binding lysate-expressed LULL1 – cell lysate, human LULL1 lysate, 635/667 nm fluorescence, primary screen (AID 1092); settings: small-molecule microarray, hLULL1 lysate binding, 635 nm fluorescence; higher = more signal;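 further: probe is lysate of COS7 cells overexpressing human LULL1; score merges per-feature 667 nm fluorescence with signal-to-noise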
[16] = optical density change of DRC41 E. coli – strain DRC41, OD650, 24 h, E. coli filamentation project, primary screen (AID 1093);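 further: MC1000 strain lacking acrAB efflux and sulA so SOS filamentation is blocked; test concentration not given here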; settings: E. coli DRC41 growth, higher = more signal, called active from +8 up or from −8 down
[17] = probe aLefty2 binding to arrayed compounds – biochemical, biotinylated probe, 635/667 nm fluorescence, primary screen (AID 1094); settings: small-molecule microarray, higher = more signal;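 further: score merges spot fluorescence near 667 nm with spot signal-to-noise ratio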
[18] = tested on: Noggin (protein binding on small-molecule microarray); experiment: small molecules binding Noggin protein – biochemical, 635/667 nm fluorescence, primary screen (AID 1095); settings: 635 nm fluorescence, higher = more signal;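 further: score merges 667 nm feature fluorescence with signal to noise over triplicate slides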
[19] = target: Neurogenic locus notch homolog protein 3 (Homo sapiens) (UniProt Q9UM47); experiment: small molecules binding NOTCH3 protein – biochemical, 635/667 nm fluorescence, primary screen (AID 1096); settings: small-molecule microarray, 635 nm fluorescence, higher = more signal
[20] = probe aEGFR binding to arrayed compounds – biochemical, biotinylated probe, 635/667 nm fluorescence, primary screen (AID 1097); settings: small-molecule microarray, higher = more signal;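 further: probe is a biotinylated anti-EGFR antibody binding compounds printed on slides; score combines fluorescence near 667 nm and signal to noise of each spot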

Sequence of Torsin-1A-interacting protein 2 (Homo sapiens) (Q8NFQ8 whole entry, looked up): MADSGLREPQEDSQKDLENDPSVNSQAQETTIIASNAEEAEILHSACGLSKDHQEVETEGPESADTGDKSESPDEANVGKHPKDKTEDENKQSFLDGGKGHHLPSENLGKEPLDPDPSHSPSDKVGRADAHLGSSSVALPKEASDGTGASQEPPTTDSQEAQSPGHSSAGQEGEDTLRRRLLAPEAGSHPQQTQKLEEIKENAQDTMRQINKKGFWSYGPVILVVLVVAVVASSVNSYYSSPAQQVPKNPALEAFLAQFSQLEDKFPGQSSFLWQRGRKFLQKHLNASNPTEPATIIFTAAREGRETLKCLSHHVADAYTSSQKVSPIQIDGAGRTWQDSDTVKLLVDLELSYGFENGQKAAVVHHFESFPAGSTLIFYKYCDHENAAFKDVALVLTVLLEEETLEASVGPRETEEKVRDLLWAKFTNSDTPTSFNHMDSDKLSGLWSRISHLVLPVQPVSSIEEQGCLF
Sequence of Neurogenic locus notch homolog protein 2 (Homo sapiens) (Q04721 whole entry, looked up, canonical isoform): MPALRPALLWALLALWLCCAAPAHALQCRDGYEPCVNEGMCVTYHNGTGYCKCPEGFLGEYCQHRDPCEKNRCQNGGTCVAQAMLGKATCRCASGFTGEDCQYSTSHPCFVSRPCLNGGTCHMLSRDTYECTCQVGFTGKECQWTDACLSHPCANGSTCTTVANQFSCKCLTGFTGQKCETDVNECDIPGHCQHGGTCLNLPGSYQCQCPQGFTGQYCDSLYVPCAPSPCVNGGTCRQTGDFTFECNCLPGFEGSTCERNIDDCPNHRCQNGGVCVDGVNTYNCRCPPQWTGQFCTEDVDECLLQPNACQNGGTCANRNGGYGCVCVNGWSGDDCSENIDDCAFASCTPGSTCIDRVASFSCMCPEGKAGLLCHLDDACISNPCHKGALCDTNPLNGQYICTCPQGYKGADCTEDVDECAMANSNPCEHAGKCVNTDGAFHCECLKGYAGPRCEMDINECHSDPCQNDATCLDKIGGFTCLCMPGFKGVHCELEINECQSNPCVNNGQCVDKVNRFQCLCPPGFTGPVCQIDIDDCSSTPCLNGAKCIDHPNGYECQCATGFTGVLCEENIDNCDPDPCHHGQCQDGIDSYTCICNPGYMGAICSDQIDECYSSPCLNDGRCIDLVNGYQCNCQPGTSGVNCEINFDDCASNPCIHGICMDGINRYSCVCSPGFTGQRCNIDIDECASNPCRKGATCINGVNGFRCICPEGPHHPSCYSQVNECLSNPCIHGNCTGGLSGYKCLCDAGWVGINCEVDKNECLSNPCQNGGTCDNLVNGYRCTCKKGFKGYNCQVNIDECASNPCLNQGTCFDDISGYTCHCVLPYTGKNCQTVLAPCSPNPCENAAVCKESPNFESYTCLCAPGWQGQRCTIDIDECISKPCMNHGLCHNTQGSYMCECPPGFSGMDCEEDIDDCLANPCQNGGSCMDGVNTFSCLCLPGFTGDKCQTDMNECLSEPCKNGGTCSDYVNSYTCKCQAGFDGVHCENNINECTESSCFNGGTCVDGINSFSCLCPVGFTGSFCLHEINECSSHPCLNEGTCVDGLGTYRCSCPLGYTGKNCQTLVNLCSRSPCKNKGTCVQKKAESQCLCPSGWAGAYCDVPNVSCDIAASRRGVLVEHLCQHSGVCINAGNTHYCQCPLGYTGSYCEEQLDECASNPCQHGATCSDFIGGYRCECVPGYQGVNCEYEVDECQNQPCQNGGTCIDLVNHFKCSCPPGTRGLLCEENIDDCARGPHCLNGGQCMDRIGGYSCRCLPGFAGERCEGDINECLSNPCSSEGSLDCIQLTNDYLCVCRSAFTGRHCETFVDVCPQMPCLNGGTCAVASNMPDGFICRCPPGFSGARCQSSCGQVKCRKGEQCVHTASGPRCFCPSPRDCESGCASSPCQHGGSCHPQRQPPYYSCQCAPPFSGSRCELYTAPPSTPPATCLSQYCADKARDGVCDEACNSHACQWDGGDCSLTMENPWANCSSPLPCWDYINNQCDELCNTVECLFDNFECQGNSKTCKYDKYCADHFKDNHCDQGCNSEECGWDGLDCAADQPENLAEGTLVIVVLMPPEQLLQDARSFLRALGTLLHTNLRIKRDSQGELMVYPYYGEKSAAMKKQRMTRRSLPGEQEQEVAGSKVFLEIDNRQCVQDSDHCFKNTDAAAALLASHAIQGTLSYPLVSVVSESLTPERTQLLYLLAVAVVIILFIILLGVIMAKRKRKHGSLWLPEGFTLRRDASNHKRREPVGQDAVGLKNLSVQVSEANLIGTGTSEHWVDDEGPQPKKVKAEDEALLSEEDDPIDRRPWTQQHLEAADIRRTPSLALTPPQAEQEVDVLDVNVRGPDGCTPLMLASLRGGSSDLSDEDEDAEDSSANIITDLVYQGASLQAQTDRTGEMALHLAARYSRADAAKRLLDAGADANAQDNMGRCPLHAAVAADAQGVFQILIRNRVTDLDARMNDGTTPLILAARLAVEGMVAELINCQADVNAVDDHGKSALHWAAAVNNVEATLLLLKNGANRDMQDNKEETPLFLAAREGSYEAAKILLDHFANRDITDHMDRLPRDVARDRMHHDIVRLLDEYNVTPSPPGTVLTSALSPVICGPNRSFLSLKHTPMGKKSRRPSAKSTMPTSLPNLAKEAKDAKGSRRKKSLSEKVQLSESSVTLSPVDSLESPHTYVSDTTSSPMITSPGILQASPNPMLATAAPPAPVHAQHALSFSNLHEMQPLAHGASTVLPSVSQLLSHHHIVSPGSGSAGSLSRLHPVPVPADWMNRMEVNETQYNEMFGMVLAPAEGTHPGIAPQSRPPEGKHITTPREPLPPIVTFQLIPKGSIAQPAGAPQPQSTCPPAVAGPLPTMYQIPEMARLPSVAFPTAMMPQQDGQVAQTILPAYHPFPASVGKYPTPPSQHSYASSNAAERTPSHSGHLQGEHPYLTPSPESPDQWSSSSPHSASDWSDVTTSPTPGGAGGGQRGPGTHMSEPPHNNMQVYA
Sequence of Pro-neuregulin-1, membrane-bound isoform (Homo sapiens) (Q02297 whole entry, looked up, the tested form may be a part, canonical isoform): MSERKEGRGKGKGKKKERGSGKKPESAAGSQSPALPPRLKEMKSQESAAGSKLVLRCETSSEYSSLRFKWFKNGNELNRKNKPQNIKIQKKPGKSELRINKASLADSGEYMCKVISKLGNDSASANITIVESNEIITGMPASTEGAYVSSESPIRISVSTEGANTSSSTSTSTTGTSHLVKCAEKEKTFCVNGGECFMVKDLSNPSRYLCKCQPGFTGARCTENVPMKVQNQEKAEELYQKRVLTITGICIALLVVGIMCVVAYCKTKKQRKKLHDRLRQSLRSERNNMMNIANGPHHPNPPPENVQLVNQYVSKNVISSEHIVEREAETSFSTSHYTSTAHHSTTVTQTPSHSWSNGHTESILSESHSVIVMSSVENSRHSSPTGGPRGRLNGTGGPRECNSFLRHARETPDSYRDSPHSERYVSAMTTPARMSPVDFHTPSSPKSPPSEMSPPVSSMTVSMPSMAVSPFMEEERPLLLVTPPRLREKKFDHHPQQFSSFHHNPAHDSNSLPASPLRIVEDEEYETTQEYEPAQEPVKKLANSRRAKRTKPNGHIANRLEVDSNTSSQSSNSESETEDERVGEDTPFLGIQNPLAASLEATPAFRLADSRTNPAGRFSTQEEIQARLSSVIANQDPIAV

Row | SMILES | composite z-score [1] | composite z-score [2] | composite z-score [3] | composite z-score [4] | composite z-score [5] | composite z-score [6] | composite z-score [7] | z-score [8] | composite z-score [9] | composite z-score [10] | composite z-score [11] | z-score [12] | z-score [13] | z-score [14] | composite z-score [15] | z-score [16] | composite z-score [17] | composite z-score [18] | composite z-score [19] | composite z-score [20]
1 | C=C(CCCC)/C(=C/C[C@H](OC(=O)c1ccncc1)c1ccc(CO)o1)c1cc(C(=O)OC)ccc1OC | -0.293 | 1.83 | -0.116 | 0.418 | 0.822 | 1.01 | 1.26 | -0.906 (inactive) | 0.381 | 0.0722 | 1.56 | -0.0643 (inactive) | -1.65 (inactive) | -0.57 (inactive) | 2.12 | 0.171 (inactive) | 0.0123 | 1 | 1.13 | -0.0056
2 | CN(C)C(=O)[C@@]1(CCC(=O)OC(C)(C)C)COC(c2ccc(OCCCO)cc2)=N1 | 0.0486 | 0.0295 | -0.0598 | 0.448 | 0.675 | 1.8 | 1.41 | -0.977 (inactive) | 0.267 | -0.189 | 1.32 | -0.321 (inactive) | -0.369 (inactive) | -0.501 (inactive) | 3.78 | 0.771 (inactive) | 0.112 | 0.74 | 0.0673 | -0.122
3 | CCOC(=O)C[C@H]1[C@H](OC(=O)Cc2ccc3c(c2)OCO3)[C@@H](NC(=O)c2ccccc2)c2cc(OCCCO)ccc2N1C(=O)c1ccc2ccccc2n1 | -0.146 | -0.183 | -0.147 | 0.352 | 0.671 | 0.485 | 0.55 | -4.6 (inactive) | 0.0323 | -0.175 | 0.4 | -2.25 (inactive) | -1.2 (inactive) | -0.433 (inactive) | 1.13 | 1.45 (inactive) | -0.0179 | 0.196 | 0.0199 | -0.147
4 | COC(=O)[C@H]1N=C(c2ccc(OCCCO)cc2)O[C@H]1c1ccccc1CN=[N+]=[N-] | 1.03 | -0.872 | 0.0544 | -0.202 | -0.525 | 0.526 | 0.591 | 4.14 (inactive) | 0.906 | 0.334 | 0.943 | -0.363 (inactive) | -0.225 (inactive) | 0.444 (inactive) | 1.84 | 0.887 (inactive) | 0.992 | -0.0277 | 0.27 | -0.131
5 | O=C1c2ccccc2[C@](Cc2ccccc2I)(C(=O)NC2CC2)[C@H](c2ccc(CO)cc2)N1Cc1ccccc1Cl | 0.558 | 0.478 | 0.221 | 0.487 | 1.23 | 1.36 | 1.27 | -2.71 (inactive) | 0.496 | -0.105 | 1.36 | 0.07 (inactive) | 0.376 (inactive) | 1.57 (inactive) | 1.91 | -1.02 (inactive) | 0.349 | 1.53 | 0.856 | 0.178
6 | COCCCNC(=O)[C@]1(Cc2ccccc2CN=[N+]=[N-])N=C(c2ccc(OCCCO)cc2)O[C@@H]1c1ccccc1CN=[N+]=[N-] | 0.726 | 0.686 | 0.256 | 1.03 | 1.25 | 1.84 | 1.15 | -1.35 (inactive) | 1.23 | 0.537 | 1.51 | -0.353 (inactive) | 1.34 (inactive) | 31.6 (active) | 3.17 | 0.378 (inactive) | 0.419 | 0.342 | 0.697 | 0.332
7 | CCOC(=O)C[C@H]1[C@H](OC(=O)c2ccc(C(=O)c3ccccc3)cc2)[C@@H](NC(=O)C2CCCCC2)c2cc(OCCCO)ccc2N1C(=O)Cc1ccc(OC)cc1 | 0.644 | 0.673 | 0.0007 | 0.348 | 0.376 | 0.556 | 0.207 | -1.01 (inactive) | 0.757 | 0.295 | 0.623 | -0.989 (inactive) | 0.0425 (inactive) | -0.0492 (inactive) | 0.603 | 0.332 (inactive) | 0.0044 | 0.544 | 0.88 | 0.0408
8 | CCCc1cc2c(n1Cc1ccc(OC)cc1)C(C)C1CN(C(=O)c3ccccc3)C(C)(C(=O)OC)C21 (stereo not given) | 1.24 | 0.575 | 0.354 | 0.345 | 1.59 | 1.81 | 1.2 | -0.0832 (inactive) | 1.14 | -0.127 | 1.34 | 0.461 (inactive) | 0.815 (inactive) | 1.64 (inactive) | 3.37 | -1.21 (inactive) | 0.8 | -0.758 | 1.05 | 0.389
9 | CC1(C)[C@@H]2CC(C(O)C3C=CC4C(=O)N(c5ccccc5)C(=O)C4N3Nc3ccccc3F)=C[C@@H]1C2 (stereo not given in full) | -0.168 | 0.159 | -0.0092 | 1.03 | 1.54 | 1.28 | 1.14 | -3.65 (inactive) | 0.955 | -0.228 | 1.53 | -0.601 (inactive) | 0.5 (inactive) | -0.382 (inactive) | 3.19 | -0.117 (inactive) | 0.155 | 0.791 | 1.06 | 0.0066
10 | NC(=O)[C@H]1[C@@H]2C(=O)O[C@@H](c3ccccc3)[C@@H](c3ccccc3)N2[C@@H](c2ccc(O)cc2)[C@]12C(=O)Nc1ccc(C#CC3(O)CCCCCC3)cc12 | 0.0918 | 0.417 | -0.0454 | 0.607 | 1.35 | 1.5 | 1.35 | -1.46 (inactive) | 0.617 | 0.233 | 1.53 | 0.46 (inactive) | -1.09 (inactive) | 1.33 (inactive) | 3.22 | 0.568 (inactive) | 0.0441 | 1.2 | 1.03 | 0.0955

Source: PubChem BioAssay
